In publication PMC7862700, “An all-to-all approach to the identification of sequence-specific readers for epigenetic DNA modifications on cytosine”:

Assays:
Assay in all cases: DAPPL (digital affinity profiling via proximity ligation, sequencing); 10 mM Tris-HCl pH 7.5, 50 mM NaCl, 1 mM DTT, 4% glycerol, room temperature, 30 min; GST-TFs on glutathione beads, 16-mer random dsDNA library, 0.1% formaldehyde crosslink after washing; high values mean tight binding
FLI1 = target: T1, FLI1 (Homo sapiens, UniProt Q01543 1-452); details: protein: recombinant; tags: N-terminal GST; dsDNA, one strand shown
T1 sequence: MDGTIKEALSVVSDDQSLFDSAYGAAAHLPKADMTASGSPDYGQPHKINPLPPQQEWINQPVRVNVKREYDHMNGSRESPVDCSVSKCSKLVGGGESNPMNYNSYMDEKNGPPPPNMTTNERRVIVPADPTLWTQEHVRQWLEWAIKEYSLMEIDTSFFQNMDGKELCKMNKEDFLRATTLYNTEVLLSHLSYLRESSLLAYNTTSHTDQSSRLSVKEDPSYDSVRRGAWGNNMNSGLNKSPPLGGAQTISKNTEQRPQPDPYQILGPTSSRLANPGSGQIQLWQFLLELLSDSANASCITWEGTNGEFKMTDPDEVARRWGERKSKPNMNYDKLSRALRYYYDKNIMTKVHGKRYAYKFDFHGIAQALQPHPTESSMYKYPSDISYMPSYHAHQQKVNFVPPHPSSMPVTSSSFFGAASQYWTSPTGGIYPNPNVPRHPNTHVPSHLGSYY
Method in brief: (§1)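 A tag-only sample was pooled with DNA-barcoded human transcription factors that had been expressed in yeast as GST fusions and captured on glutathione beads. The pools were incubated for 30 min at room temperature with 200 nmole of a random double-stranded 16-mer DNA library in Tris/NaCl/DTT/glycerol buffer, then washed, crosslinked with 0.1% formaldehyde, proximity-ligated (BsaI/T4 ligase, 1 h, 37 °C), PCR-amplified and sequenced on an Illumina NextSeq500. Binding signal is each hexamer's read frequency for a factor divided by its frequency for the tag-only sample.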

ELK1 = target: T2, ELK1 (Homo sapiens, UniProt P19419 1-428); details: protein: recombinant; tags: N-terminal GST; dsDNA, one strand shown
T2 sequence: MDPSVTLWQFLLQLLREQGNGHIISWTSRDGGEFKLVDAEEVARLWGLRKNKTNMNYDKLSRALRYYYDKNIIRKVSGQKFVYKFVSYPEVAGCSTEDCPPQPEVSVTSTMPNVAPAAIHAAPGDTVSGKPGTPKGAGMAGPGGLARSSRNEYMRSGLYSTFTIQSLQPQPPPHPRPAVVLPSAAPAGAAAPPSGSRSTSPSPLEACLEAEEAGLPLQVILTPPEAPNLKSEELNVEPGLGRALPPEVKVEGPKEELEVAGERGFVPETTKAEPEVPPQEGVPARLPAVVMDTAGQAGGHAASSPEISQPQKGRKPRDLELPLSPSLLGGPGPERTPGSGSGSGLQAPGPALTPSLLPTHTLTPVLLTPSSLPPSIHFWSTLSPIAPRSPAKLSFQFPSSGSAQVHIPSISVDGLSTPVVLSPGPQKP
Method in brief: as §1

GABPA = target: T3, GABPA (Homo sapiens, UniProt Q06546 1-454); details: protein: recombinant; tags: N-terminal GST; dsDNA, one strand shown
T3 sequence: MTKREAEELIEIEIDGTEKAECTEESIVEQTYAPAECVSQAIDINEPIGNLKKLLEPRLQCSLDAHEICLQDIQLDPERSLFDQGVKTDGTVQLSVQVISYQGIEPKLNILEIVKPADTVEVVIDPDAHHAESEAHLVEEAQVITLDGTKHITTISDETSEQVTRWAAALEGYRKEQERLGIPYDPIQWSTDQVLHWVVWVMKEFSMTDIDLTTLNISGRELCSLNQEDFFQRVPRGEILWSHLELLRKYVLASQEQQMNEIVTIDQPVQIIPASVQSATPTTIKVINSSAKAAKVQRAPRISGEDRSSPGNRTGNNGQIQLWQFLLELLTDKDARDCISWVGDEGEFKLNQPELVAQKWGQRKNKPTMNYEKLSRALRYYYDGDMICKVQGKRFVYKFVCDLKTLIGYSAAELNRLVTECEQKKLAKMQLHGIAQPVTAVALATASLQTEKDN
Method in brief: as §1

ERG = target: T4, ERG (Homo sapiens, UniProt P11308 1-479); details: protein: recombinant; tags: N-terminal GST; dsDNA, one strand shown
T4 sequence: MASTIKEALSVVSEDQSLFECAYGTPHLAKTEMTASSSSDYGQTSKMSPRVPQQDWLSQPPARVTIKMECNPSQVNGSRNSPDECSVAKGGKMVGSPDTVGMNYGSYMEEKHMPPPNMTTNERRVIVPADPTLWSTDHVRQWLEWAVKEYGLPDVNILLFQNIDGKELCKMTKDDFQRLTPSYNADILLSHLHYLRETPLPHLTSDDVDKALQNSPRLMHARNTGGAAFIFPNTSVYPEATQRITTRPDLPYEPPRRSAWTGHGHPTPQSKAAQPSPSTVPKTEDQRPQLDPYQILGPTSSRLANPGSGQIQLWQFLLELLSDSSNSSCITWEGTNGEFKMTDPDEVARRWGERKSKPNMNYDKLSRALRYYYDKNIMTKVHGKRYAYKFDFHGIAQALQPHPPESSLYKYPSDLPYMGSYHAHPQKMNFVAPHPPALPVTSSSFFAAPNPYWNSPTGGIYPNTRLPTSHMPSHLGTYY
Method in brief: as §1

ELF1 = ELF1 (Homo sapiens, UniProt P32519 1-619); details: protein: recombinant; tags: N-terminal GST; dsDNA, one strand shown
Sequence of ELF1 (P32519 whole entry): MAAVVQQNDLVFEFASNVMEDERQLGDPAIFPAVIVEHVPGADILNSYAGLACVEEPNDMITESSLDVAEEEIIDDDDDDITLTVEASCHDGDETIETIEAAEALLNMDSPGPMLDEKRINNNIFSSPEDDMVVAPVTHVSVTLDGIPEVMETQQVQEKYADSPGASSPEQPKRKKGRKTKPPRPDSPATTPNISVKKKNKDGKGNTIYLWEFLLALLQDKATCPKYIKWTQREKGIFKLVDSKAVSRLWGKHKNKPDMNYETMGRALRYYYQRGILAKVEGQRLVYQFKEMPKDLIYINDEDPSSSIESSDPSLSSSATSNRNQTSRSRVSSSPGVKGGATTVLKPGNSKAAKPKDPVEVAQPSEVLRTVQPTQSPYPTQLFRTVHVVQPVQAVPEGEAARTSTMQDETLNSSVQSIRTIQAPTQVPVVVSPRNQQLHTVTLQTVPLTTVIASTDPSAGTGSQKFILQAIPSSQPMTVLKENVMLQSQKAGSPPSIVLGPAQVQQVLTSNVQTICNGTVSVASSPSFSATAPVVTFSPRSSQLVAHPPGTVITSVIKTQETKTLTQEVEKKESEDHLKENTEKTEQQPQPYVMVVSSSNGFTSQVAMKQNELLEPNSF
Method in brief: as §1

EHF = target: T5, EHF (Homo sapiens, UniProt Q9NZC4 1-300); details: protein: recombinant; tags: N-terminal GST; dsDNA, one strand shown
T5 sequence: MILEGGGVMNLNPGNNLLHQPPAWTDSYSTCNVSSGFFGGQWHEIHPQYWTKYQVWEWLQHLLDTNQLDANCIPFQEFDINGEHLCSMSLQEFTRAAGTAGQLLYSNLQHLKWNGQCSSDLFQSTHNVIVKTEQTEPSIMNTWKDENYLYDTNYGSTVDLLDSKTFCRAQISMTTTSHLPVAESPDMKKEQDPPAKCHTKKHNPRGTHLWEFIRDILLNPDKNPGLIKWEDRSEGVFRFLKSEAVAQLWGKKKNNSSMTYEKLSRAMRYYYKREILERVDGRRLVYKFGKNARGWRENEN
Method in brief: as §1

SPI1 = SPI1 (Homo sapiens, UniProt P17947 1-270); details: protein: recombinant; tags: N-terminal GST; dsDNA, one strand shown
Method in brief: as §1

SPIB = SPIB (Homo sapiens, UniProt Q01892 1-262); details: protein: recombinant; tags: N-terminal GST; dsDNA, one strand shown
Sequence of SPIB (Q01892 whole entry): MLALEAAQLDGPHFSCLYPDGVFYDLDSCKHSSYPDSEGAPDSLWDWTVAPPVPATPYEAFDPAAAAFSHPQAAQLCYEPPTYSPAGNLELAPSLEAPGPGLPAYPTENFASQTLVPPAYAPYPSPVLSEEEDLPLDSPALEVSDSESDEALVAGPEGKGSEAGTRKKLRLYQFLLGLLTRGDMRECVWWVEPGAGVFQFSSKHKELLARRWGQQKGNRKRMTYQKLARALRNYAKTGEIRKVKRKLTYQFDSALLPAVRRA
Method in brief: as §1

ELK3 = target: T6, ELK3 (Homo sapiens, UniProt P41970 1-407); details: protein: recombinant; tags: N-terminal GST; dsDNA, one strand shown
T6 sequence: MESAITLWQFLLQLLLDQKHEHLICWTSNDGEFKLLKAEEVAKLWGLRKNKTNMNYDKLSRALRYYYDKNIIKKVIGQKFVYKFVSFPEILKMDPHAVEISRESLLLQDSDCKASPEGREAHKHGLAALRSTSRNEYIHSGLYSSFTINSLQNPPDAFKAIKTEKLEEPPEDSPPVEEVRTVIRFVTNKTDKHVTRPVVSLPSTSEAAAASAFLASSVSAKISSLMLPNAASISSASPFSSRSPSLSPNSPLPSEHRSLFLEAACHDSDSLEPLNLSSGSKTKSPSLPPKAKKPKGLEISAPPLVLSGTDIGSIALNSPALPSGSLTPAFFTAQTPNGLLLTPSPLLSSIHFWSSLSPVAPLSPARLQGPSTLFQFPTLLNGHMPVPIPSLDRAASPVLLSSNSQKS
Method in brief: as §1

FEV = target: T7, FEV (Homo sapiens, UniProt Q99581 1-238); details: protein: recombinant; tags: N-terminal GST; dsDNA, one strand shown
T7 sequence: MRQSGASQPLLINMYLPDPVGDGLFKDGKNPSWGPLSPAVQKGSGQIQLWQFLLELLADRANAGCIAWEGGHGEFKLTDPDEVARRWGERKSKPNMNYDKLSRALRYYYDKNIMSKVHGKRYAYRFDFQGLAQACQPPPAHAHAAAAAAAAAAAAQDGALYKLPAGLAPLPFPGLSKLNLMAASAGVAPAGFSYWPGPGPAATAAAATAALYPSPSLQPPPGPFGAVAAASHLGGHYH
Method in brief: as §1

ETV5 = ETV5 (Homo sapiens, UniProt P41161 1-510); details: protein: recombinant; tags: N-terminal GST; dsDNA, one strand shown
Sequence of ETV5 (P41161 whole entry): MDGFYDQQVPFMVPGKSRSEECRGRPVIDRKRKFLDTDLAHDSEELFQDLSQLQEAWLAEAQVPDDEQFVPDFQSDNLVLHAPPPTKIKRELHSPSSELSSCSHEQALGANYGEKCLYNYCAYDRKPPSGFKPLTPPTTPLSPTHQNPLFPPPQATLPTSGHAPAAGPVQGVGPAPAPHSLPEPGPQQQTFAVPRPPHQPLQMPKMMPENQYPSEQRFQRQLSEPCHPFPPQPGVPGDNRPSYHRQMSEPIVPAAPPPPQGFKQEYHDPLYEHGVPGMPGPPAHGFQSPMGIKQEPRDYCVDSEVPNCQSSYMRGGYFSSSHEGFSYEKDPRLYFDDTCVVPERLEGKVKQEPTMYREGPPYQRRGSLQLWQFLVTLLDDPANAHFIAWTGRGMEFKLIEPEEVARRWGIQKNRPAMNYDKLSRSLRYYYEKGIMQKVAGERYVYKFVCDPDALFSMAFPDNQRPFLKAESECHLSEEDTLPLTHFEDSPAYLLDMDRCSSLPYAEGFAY
Method in brief: as §1

HSF1 = HSF1 (Homo sapiens, UniProt Q00613 1-529); details: protein: recombinant; tags: N-terminal GST; chain copies: 3; dsDNA, one strand shown
Sequence of HSF1 (Q00613 whole entry): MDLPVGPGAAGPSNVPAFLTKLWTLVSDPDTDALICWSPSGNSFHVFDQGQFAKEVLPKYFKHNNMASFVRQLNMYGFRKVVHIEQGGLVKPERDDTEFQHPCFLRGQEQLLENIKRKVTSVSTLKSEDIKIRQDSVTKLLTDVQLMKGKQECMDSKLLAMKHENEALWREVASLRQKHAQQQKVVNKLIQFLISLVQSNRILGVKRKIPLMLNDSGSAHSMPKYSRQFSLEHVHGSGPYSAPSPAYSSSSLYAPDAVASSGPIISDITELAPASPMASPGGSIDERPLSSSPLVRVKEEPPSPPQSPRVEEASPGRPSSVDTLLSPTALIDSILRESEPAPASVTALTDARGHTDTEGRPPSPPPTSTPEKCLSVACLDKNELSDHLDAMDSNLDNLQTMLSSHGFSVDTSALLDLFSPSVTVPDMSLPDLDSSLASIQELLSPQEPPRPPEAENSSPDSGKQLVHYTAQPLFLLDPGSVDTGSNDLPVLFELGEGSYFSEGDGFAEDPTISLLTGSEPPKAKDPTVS
Method in brief: as §1

SPIC = target: T8, SPIC (Homo sapiens, UniProt Q8N5J4 1-248); details: protein: recombinant; tags: N-terminal GST; dsDNA, one strand shown
T8 sequence: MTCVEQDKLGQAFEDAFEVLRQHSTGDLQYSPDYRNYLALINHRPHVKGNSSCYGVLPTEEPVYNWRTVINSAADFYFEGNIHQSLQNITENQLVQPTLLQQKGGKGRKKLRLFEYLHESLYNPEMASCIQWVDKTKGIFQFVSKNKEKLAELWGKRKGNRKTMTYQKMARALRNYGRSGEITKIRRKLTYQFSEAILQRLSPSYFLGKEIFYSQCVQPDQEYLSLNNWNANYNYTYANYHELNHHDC
Method in brief: as §1

ELF4 = ELF4 (Homo sapiens, UniProt Q99607 1-663); details: protein: recombinant; tags: N-terminal GST; dsDNA, one strand shown
Sequence of ELF4 (Q99607 whole entry): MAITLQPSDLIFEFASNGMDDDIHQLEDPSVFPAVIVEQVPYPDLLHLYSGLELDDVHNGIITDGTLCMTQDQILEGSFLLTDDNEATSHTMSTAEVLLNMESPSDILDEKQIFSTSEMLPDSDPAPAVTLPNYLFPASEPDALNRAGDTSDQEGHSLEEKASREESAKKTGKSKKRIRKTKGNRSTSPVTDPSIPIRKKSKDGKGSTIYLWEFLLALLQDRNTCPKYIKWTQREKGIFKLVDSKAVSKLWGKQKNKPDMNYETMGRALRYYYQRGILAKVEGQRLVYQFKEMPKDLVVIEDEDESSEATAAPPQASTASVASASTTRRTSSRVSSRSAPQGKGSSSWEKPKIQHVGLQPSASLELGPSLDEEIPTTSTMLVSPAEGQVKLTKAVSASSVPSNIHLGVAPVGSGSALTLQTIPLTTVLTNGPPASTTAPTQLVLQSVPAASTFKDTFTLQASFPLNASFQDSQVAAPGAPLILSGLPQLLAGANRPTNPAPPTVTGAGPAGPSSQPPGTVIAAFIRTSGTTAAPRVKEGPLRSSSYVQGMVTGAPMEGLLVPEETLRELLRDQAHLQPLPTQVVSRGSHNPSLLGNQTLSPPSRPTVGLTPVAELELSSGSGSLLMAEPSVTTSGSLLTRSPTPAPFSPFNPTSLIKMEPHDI
Method in brief: as §1

ETV2 = target: T9, ETV2 (Homo sapiens, UniProt O00321 1-342); details: protein: recombinant; tags: N-terminal GST; dsDNA, one strand shown
T9 sequence: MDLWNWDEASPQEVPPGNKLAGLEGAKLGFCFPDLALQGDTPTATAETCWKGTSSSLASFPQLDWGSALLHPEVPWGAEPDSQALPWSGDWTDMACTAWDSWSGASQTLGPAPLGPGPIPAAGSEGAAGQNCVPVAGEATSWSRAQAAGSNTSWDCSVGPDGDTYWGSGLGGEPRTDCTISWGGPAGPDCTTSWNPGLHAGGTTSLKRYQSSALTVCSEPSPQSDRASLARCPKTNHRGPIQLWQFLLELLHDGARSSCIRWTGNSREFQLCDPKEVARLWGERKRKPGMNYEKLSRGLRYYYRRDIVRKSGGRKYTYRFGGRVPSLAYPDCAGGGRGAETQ
Method in brief: as §1

ELF3 = target: T10, ELF3 (Homo sapiens, UniProt P78545 1-371); details: protein: recombinant; tags: N-terminal GST; dsDNA, one strand shown
T10 sequence: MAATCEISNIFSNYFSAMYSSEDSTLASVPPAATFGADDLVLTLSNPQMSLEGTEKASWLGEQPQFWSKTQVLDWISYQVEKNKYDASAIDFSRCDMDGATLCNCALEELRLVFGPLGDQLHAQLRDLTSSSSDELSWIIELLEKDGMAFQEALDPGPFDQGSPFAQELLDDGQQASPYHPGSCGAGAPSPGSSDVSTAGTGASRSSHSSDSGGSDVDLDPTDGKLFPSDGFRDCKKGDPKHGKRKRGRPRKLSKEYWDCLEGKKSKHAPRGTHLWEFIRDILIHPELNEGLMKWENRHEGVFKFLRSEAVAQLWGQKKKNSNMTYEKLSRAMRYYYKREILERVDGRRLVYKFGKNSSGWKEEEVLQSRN
Method in brief: as §1

ETV1 = ETV1 (Homo sapiens, UniProt P50549 1-477); details: protein: recombinant; tags: N-terminal GST; dsDNA, one strand shown
Sequence of ETV1 (P50549 whole entry): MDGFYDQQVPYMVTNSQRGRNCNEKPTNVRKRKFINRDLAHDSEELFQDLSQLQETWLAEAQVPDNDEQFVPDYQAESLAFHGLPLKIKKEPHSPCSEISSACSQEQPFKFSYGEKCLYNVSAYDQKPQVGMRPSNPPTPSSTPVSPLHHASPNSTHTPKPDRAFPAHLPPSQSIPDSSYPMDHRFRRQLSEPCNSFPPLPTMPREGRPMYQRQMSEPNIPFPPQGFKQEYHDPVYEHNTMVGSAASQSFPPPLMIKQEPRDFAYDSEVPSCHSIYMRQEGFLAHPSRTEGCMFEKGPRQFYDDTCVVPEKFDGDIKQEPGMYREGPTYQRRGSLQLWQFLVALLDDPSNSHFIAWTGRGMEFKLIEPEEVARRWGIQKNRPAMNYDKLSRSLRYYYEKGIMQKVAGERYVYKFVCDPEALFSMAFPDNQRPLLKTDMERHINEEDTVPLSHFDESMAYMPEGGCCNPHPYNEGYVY
Method in brief: as §1

CRX = CRX (Homo sapiens, UniProt O43186 1-299); details: protein: recombinant; tags: N-terminal GST; dsDNA, one strand shown
Sequence of CRX (O43186 whole entry): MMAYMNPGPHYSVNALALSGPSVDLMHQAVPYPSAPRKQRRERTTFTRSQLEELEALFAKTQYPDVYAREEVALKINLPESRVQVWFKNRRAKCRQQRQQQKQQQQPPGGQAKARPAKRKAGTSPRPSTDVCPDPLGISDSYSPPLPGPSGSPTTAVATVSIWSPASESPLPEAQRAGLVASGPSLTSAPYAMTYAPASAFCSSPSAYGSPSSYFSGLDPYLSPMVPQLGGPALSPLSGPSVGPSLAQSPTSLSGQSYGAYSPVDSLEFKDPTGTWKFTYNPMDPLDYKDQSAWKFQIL
Method in brief: as §1

Sequence | binding signal (FLI1) | binding signal (ELK1) | binding signal (GABPA) | binding signal (ERG) | binding signal (ELF1) | binding signal (EHF) | binding signal (SPI1) | binding signal (SPIB) | binding signal (ELK3) | binding signal (FEV) | binding signal (ETV5) | binding signal (HSF1) | binding signal (SPIC) | binding signal (ELF4) | binding signal (ETV2) | binding signal (ELF3) | binding signal (ETV1) | binding signal (CRX)
AAACGA | 1.07 fold enrichment (6-mer frequency, TF over GST control) | 1.14 fold enrichment (6-mer frequency, TF over GST control) | 1.17 fold enrichment (6-mer frequency, TF over GST control) | 1.11 fold enrichment (6-mer frequency, TF over GST control) | 1.08 fold enrichment (6-mer frequency, TF over GST control) | 1.04 fold enrichment (6-mer frequency, TF over GST control) | 1.1 fold enrichment (6-mer frequency, TF over GST control) | 1 fold enrichment (6-mer frequency, TF over GST control) | 1.14 fold enrichment (6-mer frequency, TF over GST control) | 1.09 fold enrichment (6-mer frequency, TF over GST control) | 1.1 fold enrichment (6-mer frequency, TF over GST control) | 1.09 fold enrichment (6-mer frequency, TF over GST control) | 1.02 fold enrichment (6-mer frequency, TF over GST control) | 1.08 fold enrichment (6-mer frequency, TF over GST control) | 1.1 fold enrichment (6-mer frequency, TF over GST control) | 1.11 fold enrichment (6-mer frequency, TF over GST control) | 1.03 fold enrichment (6-mer frequency, TF over GST control) | –
AGATGA | 1.06 fold enrichment (6-mer frequency, TF over GST control) | 1.13 fold enrichment (6-mer frequency, TF over GST control) | – | 1.11 fold enrichment (6-mer frequency, TF over GST control) | 1.14 fold enrichment (6-mer frequency, TF over GST control) | 1.06 fold enrichment (6-mer frequency, TF over GST control) | 1.07 fold enrichment (6-mer frequency, TF over GST control) | 1.03 fold enrichment (6-mer frequency, TF over GST control) | 1.14 fold enrichment (6-mer frequency, TF over GST control) | 1.01 fold enrichment (6-mer frequency, TF over GST control) | 1.11 fold enrichment (6-mer frequency, TF over GST control) | 1.24 fold enrichment (6-mer frequency, TF over GST control) | 1.14 fold enrichment (6-mer frequency, TF over GST control) | 1.12 fold enrichment (6-mer frequency, TF over GST control) | 1.17 fold enrichment (6-mer frequency, TF over GST control) | – | 1.1 fold enrichment (6-mer frequency, TF over GST control) | 1.21 fold enrichment (6-mer frequency, TF over GST control)
